# Lassa entry inh: inhibitors of Lassa virus binding or cell entry; Lassa virus pseudotype entry inhibition, cell reporter; Potency, µM (titrated, usually from 37.9 µM), for the others: at the highest dose activity change, negative = inhibition, actives largely listed as inhibitors; 300,000 tested, 1.2% active; calls by dose curve; tested in HEK293 cells; note: potency is the fitted concentration of half-maximal effect; nearly all actives have a fitted effect of over 50% in size
# HCV inhibitor: blocks hepatitis C virus; Huh7.5.1 HCVcc-Cre infection, luciferase reporter, 44 h; Potency, µM (doses to about 41.8 µM), for inactives: at the highest dose activity change, negative = inhibition, most hits filed as inhibitors; 340,000 tested, 3.4% active; AID 651820; note: potency is the fitted concentration of half-maximal effect
#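 Luciferase read-out (15 sec integration) after a 15 min room-temperature substrate step quantifies HCVcc-Cre infection. Cells, 1,000 per well, had compound added 4 h post-plating, then virus at ~0.5 moi, and were cultured 44 h.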
# Marburg entry inh: Marburg virus entry inhibition. Marburg virus pseudotyped entry inhibition, cell reporter. Potency, µM (top dose mostly 37.8 µM), inactives show top-dose activity change, negative = inhibition, hits mostly inhibitors. 300,000 tested, 1.8% active. AID 540276; calls by dose curve; tested in HEK293 cells; note: potency is the fitted concentration of half-maximal effect
# HCMV inh: inhibitors of human cytomegalovirus | HFF cells, HCMV-luciferase reporter, 72 h; active compounds read low | activity change, negative = inhibition, % at 57.5 µM | 410,000 tested, 4.5% active; in the data active = activity change below about -60%; inconclusive = no clear call, values can overlap the other calls; inactive = above about -39%
#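 Inhibition of viral replication was scored as loss of reporter luminescence in HFFs infected with HCMV-luciferase (MOI 1 PFU/cell) for 72 h; compounds tested at 2 doses, normalized to buffer and Salinomycin controls.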
# Pf growth 48h: P. falciparum growth inhibition at 48 hours (one generation); P. falciparum luciferase growth in erythrocytes, 48 h; Potency, µM (highest dose often 28.7 µM), inactives show at the highest dose activity change, negative = inhibition, usual class: inhibitors; 310,000 tested, 5.9% active; AID 504832; note: potency is the fitted concentration of half-maximal effect
#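 Luminescence readout; reporter = integrated firefly luciferase in P. falciparum. RBC culture at 2% hematocrit, 0.1% parasitemia final, 37 C/5% CO2; decreased signal taken as growth inhibition.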
# Pf growth 96h: P. falciparum growth inhibition at 96 hours; P. falciparum luciferase reporter growth, 96 h; Potency, µM (titrated, usually from 28.7 µM), inactives show at the top dose activity change, negative = inhibition, usual class: inhibitors; 320,000 tested, 6.9% active; note: potency is the fitted concentration of half-maximal effect
#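 P. falciparum expressing integrated firefly luciferase grown in erythrocytes (2% hematocrit, 0.05% parasitemia final) with compounds for 96 hours at 37 C, 5% CO2. Growth inhibition read as loss of luminescence after adding luciferase detection reagent.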
# The depositor's hits bear a star; ? = inconclusive; / = no result given; [ ] = another dose, or the depositor's remark. This is a sample that favours compounds with a hit; in the whole collection about 14% have one here. Unless noted, calls come from the whole dose curve; as a rule, active = well fitted inhibition curve with a large enough effect; inconclusive = small, poorly fitted or top-dose-only effect, or another doubt; inactive = no such curve, though single readings can be large or run the other way. % is set by controls: 0 for no effect and ±100 for the full control effect.
SMILES,Lassa entry inh,HCV inhibitor,Marburg entry inh,HCMV inh,Pf growth 48h,Pf growth 96h
COc1ccc(OCC(=O)Nc2ccc(N3CCN(C(=O)c4ccco4)CC3)cc2)cc1,14%,-12%,?,?,0%,20%
Cc1ccccc1/C=C\c1nc2ccccc2c(=O)n1Cc1ccccc1,5%,2%,?,8,-20%,49%
CC(C)c1ccc(/C=N/n2c(COc3ccccc3)n[nH]c2=S)cc1,1.6µM*,19%,?,27,-16%,9%
O=C1CC2(CCCCC2)Oc2ccc(O)cc21,-30%,15%,0%,?,-24%,4.1µM*
CCOC(=O)c1cccc(NC(=O)N2CCC(CN3CCCCCC3)CC2)c1,30%[46.1 µM],/,/,22,/,/
COc1ccc(C(=O)N(c2ccc(C)cc2)S(=O)(=O)c2ccc(C)cc2)cc1,?,/,/,-31,/,/
CN(Cc1ccccc1)C(=O)c1cc2c(s1)-c1ccc(Cl)cc1SC2,?,/,?,15,/,/
Cc1c2cnn(CC(=O)N3CCOCC3)c(=O)c2c(C)n1Cc1ccc(F)cc1,/,/,/,-5,/,/
O=C(Nc1ccccc1)Nc1nnc(Cc2ccccc2F)s1,-16%,1%,-3%,60,0%,?
CCOC(=O)[C@H]1[C@H]2COc3ccc(OC)cc3[C@@H]2N2C(=O)c3cc(OC)c(OC)cc3NC(=O)[C@@]12C,/,6%,/,17,12µM*,?
Cc1[nH]c2ccccc2c1N=Nc1ccc(F)cc1,27%,?,?,-31,20%,53%
CCc1ccc(N2NC(=O)/C(=C/C=C/c3ccco3)C2=O)cc1,-25%,7%,-18%,6,8%,-9%
CSc1ccc(/C=C/c2nc3ccccc3n2S(=O)(=O)c2cccc(Cl)c2)cc1,?,/,-18%[46.1 µM],-65*,/,/
COc1ccc(OC)c(-c2cc(C(=O)NCCN3CCOCC3)no2)c1,-15%,?,4%,16,27%,?
CN(c1ccc(OCC(=O)Nc2nc(-c3ccccc3)cs2)cc1)S(=O)(=O)c1ccc(F)cc1,-24%,10µM*,?,-24,-18%,?
CC(C)C[C@H]1CNC(=S)N1CC1CCCN1C[C@H](CC(C)C)N1C[C@H](Cc2ccc(O)cc2)N(CC2CCCCC2)C1=S (stereo partly drawn),/,10µM*,/,-98*,/,/
O=c1c2ccccc2nc(/C=C/c2cccnc2)n1Cc1ccccc1,?,8%,?,-98*,?,13%
NS(=O)(=O)c1ccc(CCNc2nc(CN3CCCCC3)nc3sc4c(c23)CCC4)cc1,-21%,?,21µM*,-11,12µM*,6.6µM*
CCC1CCc2c(sc(NC(=O)c3ccco3)c2C(N)=O)C1 (stereo not drawn),?,4µM*,-2%,80,102%,58%
COc1ccc(/C=N/NC(=O)Cc2cccs2)cc1,/,8%,/,79,91%,?
COc1ccc(C(CNC(=O)COc2ccc(Cl)c(C)c2)N2CCOCC2)cc1 (stereo not drawn),1%[46.1 µM],/,-2%[46.1 µM],-28,/,/
COc1ccccc1S(=O)(=O)Cc1ccc(C(=O)N2CCN(c3ccc(C)cc3)C(C)C2)o1 (stereo not drawn),/,?,6%,-19,12µM*,?
O=C(NCCC(=O)N1CCN(S(=O)(=O)c2ccccc2F)CC1)Nc1ccccc1,8%,-3%,?,?,-7%,?
Cc1cc(C)c(NS(=O)(=O)c2ccccc2)c(C)c1NS(=O)(=O)c1ccccc1,?,?,?,-72*,/,/
CCOc1ccccc1CNC(=O)C1CCN(c2nnc(C)c3c(C)n(-c4ccc(C)cc4)nc23)CC1,-9%[46.1 µM],11µM*,/,-86*,?,?
Cc1cccnc1NC(=O)C1CCC1,24%,14%,18%,/,6%,4%
Cc1cccc(N2CCN(Cc3nc(-c4ccc(F)cc4F)oc3C)CC2)n1,5%[46.1 µM],?,-3%[46.1 µM],-28,0%,10µM*

# Screens as filed in PubChem BioAssay.
